# PubChem BioAssay AID624405 (Broad Institute, 2012)
# About 250 (13%) of roughly 1,900 compounds were called active. About 4% were inconclusive and are not listed. Only a sample is shown. Measured potencies and affinities stand elsewhere. Unmarked numbers belong to inactive results.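 Rule for the calls: active = fitted curve reaches 40% rescue activity at or below the top valid dose, in every test run; inconclusive = test runs disagree, some active and some inactive; inactive = every run misses the threshold or moves the wrong way.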
# Test: rescue of simvastatin-induced ATP loss – cell-based, C2C12 myotubes, ATP luminescence, cherry pick, dose response (AID 624405);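 note: myotubes are challenged with simvastatin at 10 µM to lower ATP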
# Details: 48 h, scaled: DMSO wells 0, geranylgeraniol wells 100; series mostly up to 19.5 µM; rescue activity (ATP increase): at the top concentration
row,Structure (SMILES),rescue activity (ATP increase)
1,c1ccc(Nc2nc(-c3cccs3)cs2)nc1,26%
2,C/C(=N/Nc1nc(-c2ccc(Cl)cc2)cs1)c1cccs1,-40.2%
3,Cc1cc(C(=O)Nc2ccc3c(c2)C(=O)N(C)[C@@H]2CC[C@@H](CC(=O)N[C@H](C)c4ccccc4)O[C@@H]2CO3)no1,26.1%
4,CC(C)[C@H](NS(=O)(=O)c1ccccc1)C(=O)OCC(=O)NC(=O)NC1CCCCC1,-10.8%
5,CCOC(=O)N1CCN(C(=O)Cc2ccsc2)CC1,-30.6%
6,C[C@@H]1CN([C@@H](C)CO)C(=O)c2cccc(NS(=O)(=O)c3cccs3)c2O[C@@H]1CN(C)C(=O)Nc1ccc(C(F)(F)F)cc1,-7.49%
7,C[C@H](CO)N1C[C@H](C)[C@H](CN(C)C(=O)Nc2ccc(F)cc2)OCCCC[C@H](C)Oc2ccc(NC(=O)Cc3ccccc3)cc2C1=O,-7.95%
8,Fc1ccc(CSc2nnc(CN3CCOCC3)n2-c2ccccc2)c(Cl)c1,-26.3%
9,COc1ccc(CN(C)C[C@@H]2Oc3ccc(NS(=O)(=O)c4ccc(Cl)cc4)cc3CC(=O)N([C@H](C)CO)C[C@H]2C)cc1,34.8%
10,COc1ccc(S(=O)(=O)Nc2ccc3c(c2)CC(=O)N([C@@H](C)CO)C[C@@H](C)[C@H](CN(C)Cc2ccc(Cl)c(Cl)c2)O3)cc1,19.7%
11,COc1ccc(S(=O)(=O)Nc2ccc3c(c2)C(=O)N([C@@H](C)CO)C[C@@H](C)[C@@H](CN(C)S(=O)(=O)c2ccc(F)cc2)OCCCC[C@H](C)O3)cc1,28.1%
12,C[C@H]1CN([C@@H](C)CO)C(=O)Cc2cc(NS(=O)(=O)c3ccc(F)cc3)ccc2O[C@H]1CN(C)Cc1ccccc1,29.1%
13,COc1ccc(S(=O)(=O)Nc2ccc3c(c2)CC(=O)N([C@@H](C)CO)C[C@H](C)[C@H](CN(C)Cc2ccc(Cl)c(Cl)c2)O3)cc1,14.6%
14,C[C@@H]1CN([C@@H](C)CO)C(=O)Cc2cc(NS(=O)(=O)c3ccc(Cl)cc3)ccc2O[C@H]1CN(C)Cc1ccc(-c2ccccc2)cc1,28.9%
15,COc1ccc(S(=O)(=O)Nc2ccc3c(c2)C(=O)N([C@H](C)CO)C[C@H](C)[C@H](CN(C)S(=O)(=O)c2ccc(F)cc2)OCCCC[C@@H](C)O3)cc1,19.6%
16,COc1ccc(CN(C)C[C@@H]2Oc3ccc(NS(=O)(=O)c4ccc(F)cc4)cc3CC(=O)N([C@H](C)CO)C[C@H]2C)cc1,35.2% [at 21 µM]
17,COc1ccc(N=C2S/C(=C\c3cc(C)n(C)c3C)C(=O)N2CC(C)C)cc1,-33.1%
18,COc1ccc(NC(=O)Nc2ccc3c(c2)C(=O)N([C@H](C)CO)C[C@H](C)[C@H](CN(C)Cc2ccc(C(F)(F)F)cc2)OCCCC[C@H](C)O3)cc1,-42.8%
19,C[C@@H]1CN([C@H](C)CO)C(=O)Cc2cc(NC(=O)CCC(F)(F)F)ccc2O[C@H]1CN(C)Cc1ccc(Oc2ccccc2)cc1,17.4% [at 21 µM]
20,CN(C)S(=O)(=O)c1ccc(C(=O)NCCOc2ccc(F)cc2)cc1,-10.8%
21,COc1ccc(S(=O)(=O)Nc2ccc3c(c2)C(=O)N([C@H](C)CO)C[C@H](C)[C@H](CN(C)S(=O)(=O)c2cccs2)OCCCC[C@H](C)O3)cc1,5.74%
22,C[C@@H]1CCCCO[C@@H](CN(C)S(C)(=O)=O)[C@H](C)CN([C@@H](C)CO)C(=O)c2cc(NS(=O)(=O)c3ccc(F)cc3)ccc2O1,16.5%
23,Cc1oc(C(=O)O)cc1COc1cccc2cccnc12,-12.5%
24,c1ccc2c(c1)CCN(Cc1nnnn1Cc1ccc3c(c1)OCO3)C2,-2.57%
25,Cc1ccc(C(O)CN2C3=NCCN3c3ccccc32)cc1 (stereo not given),2.99%

row,Structure (SMILES),rescue activity (ATP increase)
1,C[C@@H]1CN([C@H](C)CO)C(=O)Cc2cc(NC(=O)Nc3cccc4ccccc34)ccc2O[C@@H]1CN(C)S(=O)(=O)c1cccs1,9.53%
2,C[C@H](CO)N1C[C@H](C)[C@@H](CN(C)C(=O)Nc2ccc(F)cc2)Oc2ccc(NC(=O)Cc3cn(C)c4ccccc34)cc2CC1=O,4.12% [at 10 µM]
3,Cc1ccc(S(=O)(=O)Nc2ccc3c(c2)CC(=O)N([C@H](C)CO)C[C@H](C)[C@H](CN(C)S(=O)(=O)c2ccc(C)cc2)O3)cc1,19.9%
4,Cc1ccc(S(=O)(=O)Nc2ccc3c(c2)CC(=O)N([C@@H](C)CO)C[C@@H](C)[C@H](CN(C)S(=O)(=O)c2ccc(C)cc2)O3)cc1,22.9%
5,COc1ccc(S(=O)(=O)Nc2ccc3c(c2)CC(=O)N([C@H](C)CO)C[C@H](C)[C@@H](CN(C)S(=O)(=O)c2ccc(C)cc2)O3)cc1,16.2%
6,C[C@H]1CN([C@@H](C)CO)C(=O)c2cc(NS(=O)(=O)c3ccc(F)cc3)ccc2O[C@@H]1CN(C)S(=O)(=O)c1ccc(F)cc1,12% [at 21 µM]
7,Cc1ccc(S(=O)(=O)N(C)C[C@@H]2Oc3ccc(NS(=O)(=O)c4ccc(F)cc4)cc3C(=O)N([C@H](C)CO)C[C@@H]2C)cc1,21.7% [at 21 µM]
8,C[C@@H]1CN([C@@H](C)CO)C(=O)Cc2cc(NC(=O)Nc3cccc4ccccc34)ccc2O[C@@H]1CN(C)S(=O)(=O)c1ccc(Cl)cc1,8.86%
9,O=C(O)c1nn(-c2ccccc2)nc1-c1nn(-c2ccccc2)nc1C(=O)O,8.4%
10,O=S(=O)(NN=C1CCCCC1)c1ccccc1,2.86%
11,CC1(C)NC(=O)N(CC(O)Cn2nnc3ccccc32)C1=O (stereo not given),16.7%
12,C[C@H](CO)N1C[C@H](C)[C@@H](CN(C)C(=O)C2CCC2)Oc2ncc(C#Cc3cccc(F)c3)cc2C1=O,0.264%
13,Nn1c(SCC(=O)N2CCN(S(=O)(=O)c3ccccc3)CC2)nnc1-c1cccs1,-6.28%
14,Cc1ccc(S(=O)(=O)Nc2ccc3c(c2)CC(=O)N([C@@H](C)CO)C[C@@H](C)[C@H](CN(C)Cc2ccc(C(F)(F)F)cc2)O3)cc1,35.9%
15,Cc1ccc(C(=O)N2CCSCC2)cc1,-3.87%
16,CSCCC(NC(N)=O)C(=O)NCC1CCCCC1 (stereo not given),1.42%
17,Cc1ccc(N2CCN(/N=C/c3sccc3C)CC2)cc1,5.86%
18,Cc1noc(C)c1S(=O)(=O)Nc1ccc2c(c1)C(=O)N([C@H](C)CO)C[C@H](C)[C@H](CN(C)S(=O)(=O)c1cccs1)OCCCC[C@H](C)O2,-0.171% [at 21 µM]
19,C[C@@H]1CN([C@H](C)CO)C(=O)Cc2cc(NC(=O)Nc3cccc4ccccc34)ccc2O[C@H]1CN(C)Cc1ccc(Cl)c(Cl)c1,26.4% [at 21 µM]
20,O=C(C[C@H]1CC[C@@H](NC(=O)c2ccc3c(c2)OCO3)[C@H](CO)O1)NCc1ccc(Oc2ccccc2)cc1,-3.13%
21,C[C@@H]1CN([C@@H](C)CO)C(=O)Cc2cc(NC(=O)Nc3cccc4ccccc34)ccc2O[C@H]1CN(C)Cc1ccc2c(c1)OCO2,8.72% [at 21 µM]
22,COC(=O)c1c(C(=O)OC)c2cc(C)ccn2c1Cl,-25%
23,C[C@@H]1CN([C@@H](C)CO)C(=O)Cc2cc(NS(=O)(=O)c3ccc(F)cc3)ccc2O[C@H]1CN(C)Cc1ccc(Oc2ccccc2)cc1,29%
24,C[C@@H]1CN([C@@H](C)CO)C(=O)c2cccc(NS(=O)(=O)c3cccs3)c2O[C@@H]1CN(C)S(=O)(=O)c1ccc(Cl)cc1,-8.95%
25,COc1cccc(-c2cnc3c(c2)C(=O)N([C@H](C)CO)C[C@H](C)[C@H](CN(C)S(=O)(=O)c2cccs2)O3)c1,-17.5%

row,Structure (SMILES),rescue activity (ATP increase)
1,COc1ccc(C2CC(=O)c3cnc(N)nc3C2)c(OC)c1 (stereo not given),-0.556%
2,COc1ccc2c(c1OC)C(=O)N(c1ccccn1)C2,17.7%
3,CCOc1ccc(OCCOCCOc2c(Cl)cccc2Cl)cc1,12.4%
4,COC(=O)c1cn(CC(=O)N2C(C)CCCC2C)c2ccccc12 (stereo not given),6.27%
5,COc1ccc(S(=O)(=O)Nc2ccc3c(c2)C(=O)N([C@@H](C)CO)C[C@@H](C)[C@H](CN(C)S(=O)(=O)c2ccc(F)cc2)OCCCC[C@H](C)O3)cc1,-11.1%
6,O=C(Nc1cccc(Cl)c1)C1CCCN(S(=O)(=O)c2ccc(F)cc2)C1 (stereo not given),13.5%
7,CCS(=O)(=O)N1CCCC(C(=O)NCCc2ccc(OC)c(OC)c2)C1 (stereo not given),-21.5%
8,Cc1ccc(S(=O)(=O)Nc2ccc3c(c2)C(=O)N([C@@H](C)CO)C[C@@H](C)[C@H](CN(C)S(=O)(=O)c2cccs2)O3)cc1,-0.835%
9,CCOc1ccc(CNn2nnnc2N)cc1,16.8%
10,C=CCN(c1ccccc1OC)S(=O)(=O)c1cccc(C(=O)OC2CCOC2=O)c1 (stereo not given),-36.4%
11,CCCNC(=O)N(C)C[C@@H]1Oc2cc(C3=CCCCC3)ccc2S(=O)(=O)N([C@H](C)CO)C[C@@H]1C,14%
12,Cc1ccc(NC(=O)c2ccccc2N(C)S(C)(=O)=O)cc1C,3.5%
13,CSc1ccccc1NC(=O)c1ccccc1N(Cc1ccccc1)S(C)(=O)=O,33.3%
14,C[C@@H]1CCCCO[C@@H](CN(C)C(=O)c2ccccc2)[C@H](C)CN([C@@H](C)CO)C(=O)c2cc(NS(=O)(=O)c3cccs3)ccc2O1,19.3%
15,CCOC(=O)c1sc(NC(=O)c2c(C)nn(Cc3ccccc3)c2C)cc1C,-7.04%
16,COc1ccc(CN2[C@H](CO)[C@@H]3c4ccccc4NC[C@@H]32)cc1,-13.1%
17,COc1ccc(CN2[C@@H](CO)[C@@H]3c4ccccc4NC[C@@H]32)cc1,-4.08% [at 21 µM]
18,O=C(Nc1ccccc1Cl)N1C[C@@H]2[C@H](c3ccccc31)[C@@H](CO)N2Cc1ccccc1,-13%
19,Cc1ccc(S(=O)(=O)Nc2ccc3c(c2)CC(=O)N([C@H](C)CO)C[C@H](C)[C@@H](CN(C)Cc2ccc(C(F)(F)F)cc2)O3)cc1,38.9%
20,O=C(NCc1ccco1)c1ccccc1NS(=O)(=O)c1ccc2c(c1)OCCO2,26%
21,FC(F)(F)c1nc2nncn2c2c1CCCCC2,23.5%
22,Cc1ccc(N(CN2CCCC2=O)C(=O)c2ccc(C)c(C)c2)cc1,29.9%
23,CCc1ccc(N2CC(C(=O)NC3=NCCS3)CC2=O)cc1 (stereo not given),-11.8%
24,CC(C)N1C(=O)CCC1C(=O)N1CCC(Cc2ccccc2)CC1 (stereo not given),19.4%
25,CC(C)CC(NC(=O)C1CCC(C)CC1)C(=O)Nc1cccnc1 (stereo not given),-6.5%
